Bioassay records from PubChem BioAssay.
Shown are actives, neighbours in structure and some others; about 2.4% of the full set was active somewhere.
D2 antagonist = HTS Assay for Allosteric Antagonists of the Human D2 Dopamine Receptor: Primary Screen for Antagonists; 340,000 compounds, 2% hits; inhibition, % at 10 µM; D(2) dopamine receptor (Homo sapiens), P14416; AID 485344, 2010; HEK293 TREx D2 cells, calcium flux, dopamine EC80; in the data active = inhibition above about 30%; inactive = below that, where a call was filed; note: 0% is about no effect
Target sequence (P14416 whole entry, looked up): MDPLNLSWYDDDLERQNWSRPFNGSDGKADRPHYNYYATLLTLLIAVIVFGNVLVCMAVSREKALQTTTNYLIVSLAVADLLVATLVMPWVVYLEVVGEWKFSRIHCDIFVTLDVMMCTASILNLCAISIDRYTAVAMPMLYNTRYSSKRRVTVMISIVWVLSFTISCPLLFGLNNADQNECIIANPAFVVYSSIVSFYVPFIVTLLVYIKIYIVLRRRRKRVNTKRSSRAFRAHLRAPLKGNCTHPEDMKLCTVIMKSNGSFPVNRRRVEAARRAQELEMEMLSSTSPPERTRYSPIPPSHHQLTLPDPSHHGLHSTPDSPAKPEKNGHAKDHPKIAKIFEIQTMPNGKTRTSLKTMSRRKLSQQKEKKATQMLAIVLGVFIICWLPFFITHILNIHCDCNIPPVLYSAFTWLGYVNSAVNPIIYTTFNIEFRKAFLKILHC
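Dopamine at EC80 is the agonist stimulus; test compounds precede it by 180 s. Calcium flux read kinetically in a force-coupled, inducible HEK293 T-REx D2 cell line.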
D2 PAM-1 = HTS Assay for Positive Allosteric Modulators of the Human D2 Dopamine Receptor: Primary Screen for Potentiators. 340,000 compounds, 0.34% hits. HEK293 T-REx D2, calcium flux, EC20 dopamine potentiation. potentiation, % at 10 µM. D(2) dopamine receptor (Homo sapiens), P14416. AID 485347, 2010;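 active = potentiation over 3 SD above the plate norm, cut at about 30% in these data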; note: 0% is about no effect
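Using a no-wash calcium dye in inducible, force-coupled HEK293 Trex cells expressing D2, we tracked fluorescence each second for 180 s after compound, then for 180 s after EC20 dopamine to detect augmented signalling.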
D2 ag-1 = Beta-Arrestin HTS for Positive Allosteric Modulators of the Human D2 Dopamine Receptor: Agonists; D(2) dopamine receptor (Homo sapiens), P14416; DiscoveRx PathHunter D2 beta-arrestin, luminescence, 90 min; 100% = 57 uM dopamine signal; activation, % (test concentration not listed); 360,000 compounds, 0.084% hits; in the data active = activation above about 40%; inconclusive = between about 15% and that limit
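Agonist mode: compounds alone added to overnight-plated D2 PathHunter cells for 90 min at 37 C, with 57 uM final dopamine (EC100) defining full response. Beta-arrestin recruitment detected by chemiluminescent reagent, read after 1 h at ambient temperature.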
D2 PAM-2 = Beta-Arrestin HTS for Positive Allosteric Modulators of the Human D2 Dopamine Receptor: Potentiators. D(2) dopamine receptor (Homo sapiens), P14416. DiscoveRx D2 beta-arrestin cells, luminescence, 90 min; 100% = 57 uM dopamine signal. potentiation, % (no concentration beside the values). 360,000 compounds, 0.23% hits. AID 624464, 2012; in the data active = potentiation above about 50%; inconclusive = mostly about 30% to 49%
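PathHunter D2 cells, attached overnight at 37 deg C, received compound in DMSO plus dopamine at EC20 (50 nM final) for 90 min at 37 deg C. Beta-arrestin recruitment was read as luminescence after 1 h with detection reagent at ambient temperature.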
D2 ag-2 = HTS Assay for Allosteric Agonists of the Human D2 Dopamine Receptor: Primary Screen for Agonists | D(2) dopamine receptor (Homo sapiens), P14416 | HEK293 T-REx D2 cells, calcium flux agonist mode | activation, % at 2 µM | 340,000 compounds, 0.53% hits;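 active = activation over 3 SD above normal in the single-dose calcium agonist read, cut at about 30% in these data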; note: 0% is about no effect
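In this primary screen, compounds producing a positive calcium signal within 180 s of addition to tetracycline-induced, force-coupled HEK293 Trex D2 cells are flagged; cells are dye-loaded with a no-wash calcium kit beforehand.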
D3 arrestin ag = qHTS of D3 Dopamine Receptor Agonist: D3 Dopamine Receptor B-arrestin Agonist Confirmatory Assay; shares compounds with D2 ag-2; DiscoveRx D3 beta-arrestin cells, luminescence, 90 min; Potency, µM (highest dose often 76.9 µM), without a hit: at the top dose activation, actives largely listed as activators; 2,300 compounds, 4% hits; AID 720506, 2013;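 note: potency is the fitted concentration of half-maximal effect; 100% = dopamine control response; nearly all actives have a fitted effect of over 70% in size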
D2 ag-3 = qHTS of D3 Dopamine Receptor Agonist: D2 Dopamine Receptor B-arrestin Agonist Counterscreen. shares compounds with D2 ag-2. DiscoveRx PathHunter D2 beta-arrestin, luminescence, 90 min; response scale: percent relative to full dopamine signal. Potency, µM (top dose mostly 76.9 µM), for the others: at the top dose activation, usual class: activators. 2,300 compounds, 5.9% hits. AID 720507, 2013; note: potency is the fitted concentration of half-maximal effect; % of control where 0% means no effect; nearly all actives have a fitted effect of over 70% in size
* marks the source's active call; other numbers are inactive results; ? = inconclusive; . = no result given. Unless noted, calls come from the whole dose curve; as a rule, active = well fitted activation curve with a large enough effect; inconclusive = small, poorly fitted or top-dose-only effect; inactive = flat fitted curve, though single readings scatter.

SMILES | D2 antagonist | D2 PAM-1 | D2 ag-1 | D2 PAM-2 | D2 ag-2 | D3 arrestin ag | D2 ag-3
CC(=O)c1cccc(OCC(O)CNCCOc2ccc(C)cc2)c1 (stereo not drawn) | 42* | -23 | 12 | -7 | 53* | -2% | 5%
Cc1ccc(S(=O)(=O)c2cnc(SCC(=O)Nc3cccc(Cl)c3)nc2N)cc1C | . | 11 | . | . | -1 | . | .
OCC[C@H]1C[C@@H](O)[C@H](O)[C@]2(OCc3ccccc32)O1 | -2 | 6 | -2 | -3 | 0 | -4% | 0%
CC(C)c1ccc(NC(=O)CCNS(=O)(=O)c2cccc3nonc23)cc1 | 8 | 1 | -1 | -4 | 0 | . | .
Cc1cccc(-c2nc3cc(NC(=O)c4ccc(OCC(C)C)cc4)ccc3o2)c1 | . | -15 | . | . | 1 | . | .
Cc1cccc(OCCSc2nc3ccc(NC(=O)c4cccs4)cc3s2)c1 | . | 7 | . | . | 2 | . | .
COc1ccc2c(c1)[nH]c1c(=O)n(Cc3ccco3)cnc12 | 1 | -18 | -3 | -4 | 32* | -7% | -3%
CCOC(=O)C1CCN(Cc2ccc(N(C)C)cc2)CC1 | 28 | -19 | 2 | -7 | 42* | -27% | 12%
Cn1c(=O)cc(SCC(=O)NCCCN2CCN(c3ccc(F)cc3)CC2)c2ccccc21 | 91* | -26 | 2 | -34 | 33* | -5% | 9%
O=c1[nH]c(CN(CCc2ccccc2)S(=O)(=O)c2ccc(Cl)cc2)nc2ccccc12 | -2 | -9 | -1 | -12 | 25 | -10% | 7%
O=c1[nH]cc(NCCc2ccccc2)c(=O)[nH]1 | -19 | -14 | 0 | -3 | 38* | 11% | 13%
CCOC(=O)CNC(=O)c1cc2c(=O)n3cccc(C)c3nc2n1C | . | 18 | . | . | -2 | . | .
CN(C)CCNc1ncnc2oc(-c3ccccc3)c(-c3ccccc3)c12 | -3 | -11 | -8 | -16 | 0 | . | .
COc1cccc(-n2cc(C(=O)Nc3cccc(C(F)(F)F)c3)c3ccccc3c2=O)c1 | . | -4 | . | . | 0 | . | .
Cn1nc(C(F)(F)F)c(-c2ccccc2)c1NC(=O)c1ccco1 | -8 | 1 | -4 | -17 | 0 | . | .
CCOc1ccc2nc(N3CCCC(C(=O)Nc4ccccc4CC)C3)sc2c1 (stereo not drawn) | . | -6 | . | . | . | . | .
COc1ccc(NC(=O)c2cc(S(=O)(=O)N3CCCC3)c[nH]2)cc1 | -5 | 6 | -30 | 0 | 0 | . | .
CC(NC(=O)CN1CCN(c2ccc(Cl)cc2)CC1)c1ccccc1 (stereo not drawn) | -7 | 6 | -5 | -3 | 0 | . | .
COCc1c(C(=O)N/N=C\c2cccs2)nnn1-c1nonc1N | 5 | 5 | -1 | -3 | 1 | . | .
C/C(=N\NC(=O)c1nnn(-c2nonc2N)c1-c1ccccc1)c1ccco1 | -2 | 26 | -15 | -14 | 10 | 2% | 1%
Nc1nc(CN2CCN(c3ccccc3F)CC2)nc(N2CCCc3ccccc32)n1 | 79* | -17 | ? | 13 | 82* | ? | ?
O=C(COc1ccc(Cl)cc1)Nc1ccc(C(=O)OCc2cc(=O)n3ccsc3n2)cc1 | . | -3 | . | . | -1 | . | .
CCC(=O)N1CCc2cc(S(=O)(=O)N3CCCC3)ccc21 | -23 | -18 | -1 | -3 | 0 | . | .
COc1cccc(C2C=C(c3ccc(C)c(C)c3)Nc3nnnn32)c1OC (stereo not drawn) | . | -1 | . | . | 0 | . | .
Cc1cc(C)nc(N2CCC(C(=O)NCc3cccs3)CC2)n1 | -8 | -6 | -2 | -5 | 31* | -1% | -6%
SMILES | D2 antagonist | D2 PAM-1 | D2 ag-1 | D2 PAM-2 | D2 ag-2 | D3 arrestin ag | D2 ag-3
Cc1ccc(S(=O)(=O)N2CCOCC2)cc1C(=O)N1CCN(c2ncccn2)CC1 | -27 | -16 | 6 | 25 | 36* | -8% | -1%
COc1ccc(C(OCC(O)CNCCc2ccccc2)c2ccc(OC)cc2)cc1 (stereo not drawn) | 8 | -17 | -6 | -18 | 51* | -5% | 9%
CCC(C)C(NC(=O)C1CCC(=O)N1C(=O)OCc1ccccc1)C(=O)NC(Cc1ccccc1)C(N)=O (stereo not drawn) | -20 | . | 5 | 2 | 2 | . | .
Cc1cc(C)n(-c2nc(C)c(C)c(=O)n2CC(=O)Nc2cccc([N+](=O)[O-])c2)n1 | . | -3 | . | . | -2 | . | .
COc1ccc(C(=O)N2CCC(N3CCN(c4ccccc4)CC3)CC2)cc1 | 57* | -20 | 12 | -25 | 71* | ? | ?
Cc1cn2c(=O)c(C(=O)N3CCN(c4ccccc4)CC3)cnc2s1 | -12 | 6 | -3 | -23 | 0 | -8% | -2%
COc1ccc(OCCCC(=O)NNC(=O)CCN2CCN(c3ccccc3)CC2)cc1 | 71* | -24 | 7 | -8 | 83* | 19% | 15%
O=C(CC1SC(=Nc2ccc(O)cc2)NC1=O)Nc1ccccc1 (stereo not drawn) | -12 | 11 | -1 | 2 | 0 | . | .
Cc1ccc2nc(SCC(=O)N3CCCCCC3)nc(=O)n2c1 | 1 | -9 | 0 | -4 | 1 | . | .
OCC1(Cc2cccc(C(F)(F)F)c2)CCN(Cc2cc3ccccc3o2)CC1 | 22 | -17 | 51* | 12 | 49* | ? | 40µM*
Cc1ccc(S(=O)(=O)N2CCOCC2)cc1NC(=O)CNCc1cccnc1 | 60* | -17 | 48* | 63* | 77* | 3.5µM* | 35µM*
CN(C)c1ccc(C(CNC(=O)c2ccccc2Cl)N2CCCC2)cc1 (stereo not drawn) | . | -4 | . | . | 0 | . | .
C=CCN1CCc2nc(N)sc2CC1 | 89* | -23 | 69* | 81* | 88* | 0.089µM* | 0.045µM*
CS(=O)(=O)N1CCCc2cc(C(=O)Nc3cccc(C(F)(F)F)c3)ccc21 | . | -10 | . | . | -1 | . | .
COc1cccc(C(C)NC(=O)Nc2ccccc2Cl)c1 (stereo not drawn) | -20 | 13 | 3 | -3 | -1 | -5% | -2%
O=C(Nc1ccc(OC(F)(F)F)cc1)c1cnc2n(c1=O)CCS2 | -4 | 6 | -3 | -3 | 0 | . | .
COc1cc(NC(=O)NCCN2CCN(c3ccccc3)CC2)cc(OC)c1OC | 76* | -31 | 4 | -10 | 75* | 10% | ?
